About 17,000 (4.7%) of roughly 360,000 compounds were called active. Roughly 5% stayed inconclusive and do not appear here. This is one part of a sample in which actives are shown more often than they occur. A number with no mark means an inactive call. Rule as the data show it: active = activity change below about -50%; inconclusive = mostly about -30% to -49%; inactive = weaker than that.
Assay: qHTS for Inhibitors of Inflammasome Signaling: IL-1-beta AlphaLISA Primary Screen
Details: THP-1 LPS/ATP IL-1B secretion, 16 h; at 57.5 µM, hits give low values
How it was run: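 THP-1 cells pretreated 1 hr with compounds (up to 57.5 uM final), then stimulated with LPS (250 ng/mL final) plus ATP (1.25 mM final); secreted IL-1B measured by AlphaLISA after 16 hr, decreased signal indicating inhibition.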
% is scaled to controls: 0 for no effect and ±100 for the full control effect.

Structure (SMILES)	activity change
CC1C(=O)N(Cc2cn(CC3CCCCC3)nn2)CCS(=O)(=O)N1Cc1ccc(-c2cccc(N(C)C)c2)cc1 (stereo not given)	0%
Cc1cnc(NC(=O)C2CCCC2)s1	-15.9%
Cc1ccc(C2C(C#N)C(C#N)N3CCCN23)cc1 (stereo not given)	0.442%
CCN(CC)S(=O)(=O)c1ccc(NC(=O)c2cccnc2Cl)c(NC(=O)c2cccnc2Cl)c1	-102% (active)
S=C(Nc1cccc(Cl)c1)Nc1ccc2c(c1)OCCO2	-23.6%
O[C@@H]1C[C@H](c2ccccc2)N(Cc2cccs2)C[C@H]1n1cc(C2CC2)nn1	-20.7%
COc1ccc(C(C#N)=C2C=CC(=NO)c3ccccc32)cc1	-24.6%
CC1(C)OC(=O)C2=C(C[C@@H](C3CC3)O[C@H]2CCc2cccc(Cl)c2)O1	24.6%
COc1ccccc1NC(=S)NC(=O)C(C)C	3.02%
C/C(CC(=O)Nc1ccc(Cl)cc1)=N\NC(=O)C(=O)NCCO	11.5%
CCN(CC)c1ccc(NC(=O)c2ccc(=O)[nH]c2)cc1S(=O)(=O)Nc1ccc(OC)cc1	-3.18%
COc1ccc(-c2nnc(SCC(=O)c3ccco3)n2-c2ccccc2)cc1	-3.17%
O=C(NN=CC=Cc1ccccc1)C(O)C(O)C(=O)NN=CC=Cc1ccccc1 (stereo not given)	-17.2%
CSc1ccccc1C(=O)Nc1cccc(C(C)=O)c1	-2.09%
O=C(Nc1cccc2c1CCCC2)C1CCN(C(=O)NC2CCCCC2)CC1	15.3%
CCc1ccc(NC(=O)Nc2ccncc2)cc1	-73.4% (active)
CCCCN1CC(N2CCN(Cc3cccc(C)c3)CC2)CS1(=O)=O (stereo not given)	-1.82%
COc1cccc(-c2cc3nc(NCCOc4ccccc4Cl)n(C)c(=O)c3s2)c1	33.6%
CN(C(=O)CN1CCN(c2cc(-c3ccc(OCc4ccccc4)cc3)ncn2)CC1)c1ccccc1	8.46%
Cc1cc(OCCCCOc2ccc(C#N)cc2)ccc1[N+](=O)[O-]	0%
Cc1nn(C)c(C)c1NS(=O)(=O)c1ccc(OC(F)(F)F)cc1	63%
O=C(Nc1ccc(C(=O)O)cc1)/C(=C/c1ccc([N+](=O)[O-])cc1)NC(=O)c1ccccc1	-62.1% (active)
CNS(=O)(=O)c1ccc(NC(=O)Nc2ccc3c(c2)OCO3)cc1	-52.3% (active)

Structure (SMILES)	activity change
COC(=O)c1ccc2nc(-c3ccc(OC)c(OC)c3)c(Cc3ccccc3)n2c1	-9.54%
CCOC(=O)C(NC(=O)CC(C)C)(Nc1sc2c(c1C(N)=O)CCCC2)C(F)(F)F (stereo not given)	inactive
Cc1nc2ccccc2c(C(=O)O)c1-c1ccccn1	12.8%
O=C(NCCN1CCOCC1)Nc1cccc(Cl)c1	2.78%
CCN(CC)CCN(C(=O)c1cc(Cl)sc1Cl)c1nc2cc3c(cc2s1)OCO3	0%
O=C1OC(OC(=O)c2ccccc2Br)C(N2CCOCC2)=C1Cl (stereo not given)	-12.8%
Cn1c(CNC(=O)c2ccco2)nnc1SCC(=O)N1CCN(c2ccccc2)CC1	52%
COc1ccc(C(C)(C)C)cc1NC(=O)CN(C)C1=NS(=O)(=O)c2ccccc21	10.7%
CCC(c1nnnn1Cc1ccccc1)N(Cc1cc2cc(OC)ccc2[nH]c1=O)CC1CCCO1 (stereo not given)	0%
CCOC(=O)N1CCC(NC(=O)Cn2cc3c(n2)CCCCC3)CC1	2.25%
CCOC(=O)Nc1ccc(S(=O)(=O)N(C)C(C)C)cc1	24%
COC(=O)c1ccccc1N=Nc1c(C)[nH][nH]c1=O	1.34%
CCCCC(=O)N1CC2(C)CN(C(=O)CCCC)CC(C)(C1)C2=O	14%
OCC1OC(n2cnc3c(N4CCCC4)ncnc32)C(O)C1O (stereo not given)	86.8%
COc1c(C)cc(C(O)c2ncc(-c3cccc(C(F)(F)F)c3)[nH]2)cc1C (stereo not given)	-19.6%
COc1cc(/C=C/C(=O)OCC(=O)Nc2cccc(Oc3ccccc3)c2)ccc1O	15.2%
c1ccc2c(NC3C4CC5CC(C4)CC3C5)nc(N3CCOCC3)nc2c1 (stereo not given)	-79.7% (active)
Cc1nnc(N/N=C/c2ccccn2)[nH]c1=O	266%
Cn1c(=O)c2c(ncn2CCc2ccccc2)n(C)c1=O	26.6%
O=C(c1ccc(Cl)cc1)c1ccc(OCC(O)CN2CCCCC2)cc1 (stereo not given)	-52.5% (active)
CC1(C(=O)NCc2ccccc2)CN(S(C)(=O)=O)CC(=O)N1CC(F)(F)F (stereo not given)	30.7%
O=C1NC(c2ccccc2)Cc2ccncc21 (stereo not given)	-2.81%
COC(=O)[C@]12CCCCC=C1N(Cc1ccc3c(c1)OCO3)C(=O)[C@H](CC(=O)N1CCOCC1)C2	-18.3%

Structure (SMILES)	activity change
O=C(C(Cl)Cl)N1CCN(c2ccccn2)CC1	1.16%
COc1ccc(NC(=O)C(C)N2c3cccc4cccc(c34)S2(=O)=O)c(OC)c1 (stereo not given)	27.8%
CN(CC(=O)NCc1ccc2c(c1)OCO2)CC(=O)Nc1ccc(F)c(F)c1F	-7.29%
COc1ccc(-c2ccc(CNCCCN3CCOCC3)o2)cc1Cl	-66% (active)
CCOc1ccc(CCN2C(=O)C(=O)N([C@@H](CC(C)C)CN3CCC[C@H]3CN3C(=O)C(=O)NC[C@@H]3Cc3ccccc3)C[C@@H]2CC(C)C)cc1	-1.26%
C=CC[C@H](CC(=O)N(CCO)Cc1ccccc1)C(=O)N[C@@H](COC(=O)[C@@H](CC=C)Cc1ccc(F)cc1)Cc1ccccc1	-67.6% (active)
COc1cc(-c2nnc(NC(=O)CS(=O)(=O)c3ccc(Cl)cc3)o2)cc(OC)c1OC	-11%
CN(C)CCCN1C(=O)CSC1c1ccc([N+](=O)[O-])cc1 (stereo not given)	36.5%
CCc1nc2c(OCCOc3ccc(F)cc3)cccn2c1N(C)C(=O)c1ccccc1F	-11.7%
COc1cc(Cl)ccc1OCc1cc(C(=O)N2CC[C@@H]3CCCC[C@H]3C2)no1	-82.6% (active)
COc1ccc(C2CC(c3cccs3)=NN2C(=O)CSc2nncs2)cc1OC (stereo not given)	-14.9%
N#Cc1cccc(NC(=O)CN2CCCCCC2)c1	-4.14%
CNC[C@H]1OCc2cnnn2CCCC(=O)N([C@H](C)CO)C[C@@H]1C	-6.3%
Cc1ccc(N2NC(=O)/C(=C/C=C/c3ccco3)C2=O)cc1C	-62.6% (active)
Cc1ccc(NC(=O)CN(C)Cc2ccc(F)cc2)c([N+](=O)[O-])c1	-62.3% (active)
CCOc1ccc(CC(=O)NC2CCN(Cc3ccccc3)CC2)cc1	0%
CN(CC(=O)O)C(=O)c1ccccc1	19.1%
Cc1cccc(C)c1NC(=O)COC(=O)c1ccccc1O	12.4%
COc1cccc(NC(=O)COC(=O)/C=C/c2ccco2)c1	19.5%
COc1ccc(Cc2nnc(N/N=C/c3ccccc3O)[nH]c2=O)cc1OC	-100% (active)
CCOC(=O)C1=CCC2C(=O)N(Cc3ccccc3)C(=O)C12 (stereo not given)	3.12%
Cc1c(C(=O)NCC(c2ccco2)N2CCCC2)oc2ccc(Cl)cc12 (stereo not given)	-25.2%
CCc1cc(C(=O)c2ccc(OC)cc2)c(NC(=O)CN2CCN(C)CC2)s1	-54.3% (active)

Structure (SMILES)	activity change
COCCN1CCN(C(=O)c2cc(COc3ccc(F)cc3Cl)on2)CC1	22.2%
CC1=CC(=NNS(=O)(=O)c2ccc([N+](=O)[O-])cc2)CC(C)(C)C1	8.3%
CC1(C(=O)O)CCCN(C(=O)/C=C/c2ccccc2)C1 (stereo not given)	17.4%
NS(=O)(=O)c1ccc(NC(=O)COC(=O)c2c3c(nc4ccccc24)/C(=C\c2ccc4c(c2)OCO4)CCC3)cc1	-62.6% (active)
Cc1ccc2nc(-c3ccccc3)c(CC3CCCCC3)n2c1	-0.767%
COc1ccc(CCNC(=O)COC(=O)Cc2cc(OC)c(OC)c(OC)c2)cc1	28%
Cc1cc(C)cc(NC(=O)C2CCCN(S(=O)(=O)c3ccc4[nH]c(=O)ccc4c3)C2)c1 (stereo not given)	-11.9%
CCCCN(C=O)c1c(CC)nc2c(OCc3ccccc3C(=O)OC)cccn12	0%
Cc1ccccc1N/N=C/c1ccc(N2CCOCC2)cc1	0.147%
CC1(C)N=C(N)NC(Nc2ccc(Cl)cc2)=N1	-77.7% (active)
N#CCSc1nc2ccc(N3CCOCC3)cc2c(=O)n1CCc1ccccc1	-50.9% (active)
COC(=O)C1NN=C(C(=O)c2ccc(Br)cc2)C1c1cccc(Br)c1 (stereo not given)	19.6%
Cc1c(CN2CC[C@@H](N3CCN(c4ccccn4)CC3)[C@H](O)C2)[nH]c2ccc(F)cc12	-50.8% (active)
O=C(NC(=S)Nc1ccc(Cl)cc1Cl)C1CC1	19.2%
O=Nc1c(O)cc(O)c2ccccc12	-2.52%
CCOc1ccc(C(C)=O)cc1COC(=O)CN1C(=O)NC2(CCCC2)C1=O	-1.02%
CC(C)C[C@H]1CNC(=O)C(=O)N1C[C@@H]1CCCN1C[C@H](Cc1ccccc1)N1C[C@H](CC(C)C)N(CC2CCCCCC2)C(=O)C1=O	0%
Nc1ccccc1Sc1cc(Cl)nnc1Cl	4.28%
CCn1cc(CN2CCC(n3nccc3NC(=O)CCCc3ccccc3)CC2)c(C)n1	40%
CC1CCC(C(C)C)C(=O)/C1=C\c1ccc(NC(=O)CCC(=O)O)cc1 (stereo not given)	0%
COc1cccc(CN(C)CC(O)COC(c2ccccc2)c2ccccc2C)c1 (stereo not given)	-77% (active)

Reference: PubChem BioAssay AID743279 (National Center for Advancing Translational Sciences (NCATS), 2014)
